# Assay results: PubChem BioAssay (EPA / NIEHS)
# “And” between values parts separate entries of the source, which are not always exact repeats. Identical values can stand only once. A structure can be active in one record and inactive in another. The source made the active and inactive calls. Rule for the calls: active = hit-call score of the fitted dose curve at least 0.9, where 1 is the maximum; inactive = score below 0.9.
# Read-out: Interferon-inducible T-cell alpha chemoattractant (ITAC), CXCL11 (gene 6373)
# Assay: BSK_hDFCGF_ITAC: BioMAP Diversity Plus: hDFCGF Assay for Interferon-inducible T-cell alpha chemoattractant (ITAC) Biomarker Activity (AID 2284251)
# Settings: primary human foreskin fibroblasts
# Experimental: BSK_hDFCGF is a cell-based, multiplexed-readout assay that uses foreskin fibroblast, a human skin primary cell, with measurements taken at 24 hours after chemical dosing in a 96-well plate.BSK_hDFCGF_ITAC is an assay component measured in the BSK_hDFCGF assay. It measures I-TAC antibody related to regulation of gene expression using ELISA technology.Data from the assay component BSK_hDFCGF_ITAC was analyzed at the endpoint, BSK_hDFCGF_ITAC, in the positive analysis fitting direction relative to DMSO as the negative control and baseline of activity. Using a type of binding reporter, gain or loss-of-signal activity can be used to understand protein changes. To generalize the intended target to other relatable targets, this assay endpoint is annotated to the 'cytokine' intended target family, where the subfamily is 'chemotactic factor'.
# The levels of cell surface (or secreted, indicated by the prefix "s") biomarker endpoints were measured by ELISA. Overt cytotoxicity to cells in confluent adherent cultures (all systems other than the BT system) was assessed by measuring total protein levels using sulforhodamine B (SRB) staining in parallel cultures at the time of biomarker measurements, indicated as SRB endpoints. For proliferation assays for adherent cell types, individual cell types are cultured at sub-confluence and relative cell numbers quantified by SRB staining at time points optimized for each system (48 h: 3C and CASM3C systems; 72 h: BT and HDF3CGF systems; 96 h: SAg system). SRB was performed by staining cells with 0.1% SRB after fixation with 10% TCA and reading wells at 560 nm.Viability and proliferation of PBMC (T cells) was quantified by Alamar Blue reduction for the SAg and BT systems. For PBMC viability (referred to as PBMC Cytotoxicity within the assay endpoint names), cells were plated (75,000/well in a 96-well plate) and then chemical samples added for 1 h before addition of activators, SEB and TSST-1 (20 ng/mL final concentration each). Cells were incubated for 90 h. Then, Alamar Blue (20 uL/well) (Invitrogen, Cat DAL1100) was added for 6 h, and the plates were read with a fluorescence microplate reader at 546/580 nm (excitation/emission). For PBMC proliferation, cells were plated and activated as above but incubated for only 16 h prior to addition of Alamar Blue. Plates were read after 6 h.
Structure (SMILES),outcome,AC50
c1ccc(OCCOc2ccccc2)cc1,inactive,–
CC(C)(CO)CO,inactive,–
O=C(O)C(F)(F)OC(F)(F)C(F)(F)OC(F)(F)C(F)(F)C(F)(F)C(F)(F)F,–,10.9 µM (active) and 17.6 µM (active)
CCCCN(CCO)CCO,inactive,–
CCn1cc(C(=O)O)c(=O)c2ccc(C)nc21,inactive,–
C=C(C)C(=O)OCCC(F)(F)C(F)(F)C(F)(F)C(F)(F)C(F)(F)C(F)(F)C(F)(F)C(F)(F)F,inactive,–
CC(=O)c1ccc(C)cc1,inactive,–
OCC(F)(OC(F)(F)C(F)(OC(F)(F)C(F)(F)C(F)(F)F)C(F)(F)F)C(F)(F)F (centres undefined),–,2.4 µM (active) and 2.03 µM (active)
O=S(=O)(O)C(F)(F)C(F)(F)OC(F)(F)C(F)(F)F,inactive,–
O=C(O)C(F)(F)C(F)(F)C(F)(F)C(F)(F)C(F)(F)C(F)(F)C(F)(F)C(F)F,inactive,12.9 µM (active)
CCCO[Si](OCCC)(OCCC)OCCC,inactive,–
C=C(F)C(=O)OC(C(F)(F)F)C(F)(F)F,inactive,–
CC(C)CCCC(C)(C)O,inactive,–
